Measured values: PubChem BioAssay AID1159580 (chemical genetic matrix, 2015)
Values joined by “and” are separate entries in the source; they are usually repeats but may differ in a detail not shown here. Equal entries are not always repeated. The whole screen tested about 5,500 compounds, of which about 2,000 (36%) were called active. Inconclusive results (about 18%) are left out. Cut-off read from the data, not from the text of the source: active = normalized growth mostly below about 0.91 (no sharp cut-off); inconclusive = no clear call, values can overlap the other calls; inactive = mostly above about 0.92. This is one part of the list.

Assay: chemical genetic growth profiling, strain panel (AID 1159580);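 note: tested at 20 µM; growth read once vehicle control cultures reached saturation at 30 °C; 1 = growth at the plate median or of vehicle wells; lower values mean less growth of the strain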
Details: S. cerevisiae deletion strains, growth OD

Measured: normalized growth

Cc1cc(C(C)(C)CC(C)(C)C)ccc1OCCOCC[N+](C)(C)Cc1ccccc1
active: locus YAL013W, strain DEP1, hits give low values 0.056 | locus YAL021C, strain ccr4, hits give low values 0.0621 | locus YAL026C, strain drs2, hits give low values 0.0577 | locus YAL030W, strain snc1, hits give low values 0.0548 | locus YBL061C, strain skt5, hits give low values 0.0577 | locus YBR009C, strain hhf1, hits give low values 0.0593 | locus YBR021W, strain FUR4, hits give low values 0.0884 | locus YBR023C, strain chs3, hits give low values 0.0588 | locus YBR171W, strain sec66, hits give low values 0.0729 | locus YBR229C, strain ROT2, hits give low values 0.0513 | locus YBR231C, strain swc5, hits give low values 0.0584 | locus YBR279W, strain paf1, hits give low values 0.0568 | locus YCL011C, strain gbp2, hits give low values 0.0539 | locus YCL016C, strain dcc1, hits give low values 0.0604 | locus YCL029C, strain bik1, hits give low values 0.0578 | locus YCL061C, strain MRC1, hits give low values 0.0639 | locus YCL069W, strain vba3, hits give low values 0.0588 | locus YCR088W, strain abp1, hits give low values 0.0592 | locus YDL005C, strain med2, hits give low values 0.0722 | locus YDL035C, strain GPR1, hits give low values 0.0517 | locus YDL040C, strain nat1, hits give low values 0.0573 | locus YDL074C, strain BRE1, hits give low values 0.0803 | locus YDL101C, strain DUN1, hits give low values 0.0608 | locus YDL134C, strain PPH21, hits give low values 0.0535 | locus YDL185W, strain tfp1, hits give low values 0.0735 | locus YDL192W, strain arf1, hits give low values 0.0575 | locus YDR001C, strain nth1, hits give low values 0.0561 | locus YDR069C, strain doa4, hits give low values 0.0594 | locus YDR101C, strain arx1, hits give low values 0.0572 | locus YDR137W, strain rgp1, hits give low values 0.0892 | locus YDR159W, strain sac3, hits give low values 0.0785 | locus YDR162C, strain NBP2, hits give low values 0.0508 | locus YDR195W, strain ref2 0.112 | locus YDR297W, strain sur2, hits give low values 0.0548 | locus YDR318W, strain mcm21, hits give low values 0.0609 | locus YDR334W, strain swr1, hits give low values 0.0602 | locus YDR335W, strain msn5, hits give low values 0.0584 | locus YDR388W, hits give low values 0.0542 | locus YDR392W, strain spt3, hits give low values 0.0691 | locus YDR502C, strain sam2, hits give low values 0.0626 | locus YEL003W, strain gim4, hits give low values 0.0521 | locus YEL037C, strain rad23, hits give low values 0.0554 | locus YEL061C, strain CIN8 (second series), hits give low values 0.0588 | locus YEL061C, strain CIN8, hits give low values 0.0504 | locus YER015W, strain faa2, hits give low values 0.0619 | locus YER016W, strain bim1, hits give low values 0.0588 | locus YER110C, hits give low values 0.0699 | locus YER111C, strain swi4, hits give low values 0.0695 | locus YER155C, strain BEM2 (second series), hits give low values 0.0851 | locus YER155C, strain BEM2, hits give low values 0.0684 | locus YER167W, strain BCK2, hits give low values 0.0531 | locus YFR010W, strain ubp6, hits give low values 0.0641 | locus YGL078C, strain dbp3, hits give low values 0.0843 | locus YGL086W, strain mad1, hits give low values 0.0561 | locus YGL167C, strain pmr1, hits give low values 0.0723 | locus YGL173C, strain kem1, hits give low values 0.0635 | locus YGL227W, strain vid30, hits give low values 0.0611 | locus YGL240W, strain doc1, hits give low values 0.0709 | locus YGL248W, strain PDE1, hits give low values 0.05 | locus YGL253W, strain hxk2, hits give low values 0.0523 | locus YGR135W, strain pre9, hits give low values 0.0617 | locus YGR252W, strain gcn5, hits give low values 0.165 | locus YHR013C, strain ard1, hits give low values 0.0989 | locus YHR027C, strain rpn1, hits give low values 0.0592 | locus YHR030C, strain SLT2, hits give low values 0.0522 and 0.101 | locus YHR079C, strain IRE1 (second series), hits give low values 0.0549 | locus YHR079C, strain IRE1, hits give low values 0.104 | locus YHR094C, strain hxt1, hits give low values 0.0561 | locus YHR129C, strain ARP1, hits give low values 0.0578 | locus YHR142W, strain chs7, hits give low values 0.072 | locus YHR200W, strain rpn10, hits give low values 0.0568 | locus YIL066C, strain RNR3, hits give low values 0.054 | locus YIL073C, strain SPO22, hits give low values 0.12 | locus YIL125W, strain kgd1, hits give low values 0.0749 | locus YIR030C, strain dcg1, hits give low values 0.0563 | locus YJL092W, strain hpr5, hits give low values 0.0568 | locus YJL095W, strain BCK1 (second series), hits give low values 0.0554 | locus YJL095W, strain BCK1, hits give low values 0.0585 and 0.103 | locus YJL115W, strain asf1, hits give low values 0.0691 | locus YJL129C, strain trk1, hits give low values 0.0794 | locus YJL134W, strain LCB3, hits give low values 0.0506 | locus YJL154C, strain vps35, hits give low values 0.0594 | locus YJL164C, strain tpk1, hits give low values 0.057 | locus YJL166W, strain qcr8, hits give low values 0.0596 | locus YJL168C, strain set2, hits give low values 0.0557 | locus YJL187C, strain SWE1 (second series), hits give low values 0.0514 | locus YJL187C, strain SWE1, hits give low values 0.0563 | locus YJR043C, strain POL32, hits give low values 0.0648 | locus YJR066W, strain TOR1, hits give low values 0.00362 | locus YKL009W, strain mrt4, hits give low values 0.213 | locus YKL068W, hits give low values 0.172 | locus YKL085W, strain MDH1 (second series), hits give low values 0.0866 | locus YKL085W, strain MDH1, hits give low values 0.0866 | locus YKL160W, strain elf1, hits give low values 0.0603 | locus YKR001C, strain vps1, hits give low values 0.0608 | locus YKR026C, strain gcn3, hits give low values 0.0637 | locus YKR091W, strain srl3, hits give low values 0.0576 | locus YLL001W, strain dnm1, hits give low values 0.0592 | locus YLL026W, hits give low values 0.056 | locus YLL041C, strain sdh2, hits give low values 0.0575 | locus YLR027C, strain aat2, hits give low values 0.0549 | locus YLR039C, strain RIC1, hits give low values 0.0893 | locus YLR058C, strain SHM2, hits give low values 0.052 | locus YLR102C, strain apc9, hits give low values 0.0571 | locus YLR113W, strain HOG1, hits give low values 0.119 | locus YLR221C, strain rsa3, hits give low values 0.0575 | locus YLR258W, strain gsy2, hits give low values 0.0566 | locus YLR262C, strain YPT6 (second series), hits give low values 0.0719 | locus YLR262C, strain YPT6, hits give low values 0.0979 | locus YLR268W, strain sec22, hits give low values 0.0813 | locus YLR320W, strain mms22, hits give low values 0.0724 | locus YLR330W, strain CHS5, hits give low values 0.0528 | locus YLR342W, strain FKS1 (second series), hits give low values 0.0706 | locus YLR342W, strain FKS1, hits give low values 0.0618 | locus YLR357W, strain rsc2, hits give low values 0.114 | locus YLR370C, strain arc18, hits give low values 0.0577 | locus YLR371W, strain rom2, hits give low values 0.0597 | locus YLR384C, strain iki3, hits give low values 0.0598 | locus YLR418C, strain cdc73, hits give low values 0.0929 | locus YML016C, strain PPZ1, hits give low values 0.0514 | locus YML032C, strain rad52, hits give low values 0.0687 | locus YML120C, strain ndi1, hits give low values 0.0557 | locus YML124C, strain tub3, hits give low values 0.0571 | locus YMR058W, strain fet3, hits give low values 0.0582 | locus YMR078C, strain ctf18, hits give low values 0.0671 | locus YMR125W, strain sto1, hits give low values 0.073 | locus YMR129W, hits give low values 0.0561 | locus YMR205C, strain PFK2, hits give low values 0.0818 | locus YMR223W, strain ubp8, hits give low values 0.0638 | locus YMR231W, strain pep5, hits give low values 0.0634 | locus YMR307W, strain GAS1, hits give low values 0.113 | locus YNL067W, strain RPL9B, hits give low values 0.051 | locus YNL071W, strain lat1, hits give low values 0.0592 | locus YNL153C, strain GIM3, hits give low values 0.0542 | locus YNL183C, strain NPR1, hits give low values 0.00188 | locus YNL209W, strain ssb2, hits give low values 0.0576 | locus YNL233W, strain BNI4, hits give low values 0.0574 | locus YNL248C, strain rpa49, hits give low values 0.0804 | locus YNL250W, strain rad50, hits give low values 0.109 | locus YNL271C, strain bni1, hits give low values 0.0656 | locus YNL298W, strain CLA4, hits give low values 0.0604 | locus YNL307C, strain MCK1, hits give low values 0.0681 | locus YNL322C, strain KRE1 (second series), hits give low values 0.0636 | locus YNR049C, strain mso1, hits give low values 0.0552 | locus YNR052C, strain pop2, hits give low values 0.0587 | locus YOL006C, strain TOP1, hits give low values 0.115 | locus YOL147C, strain pex11, hits give low values 0.0557 | locus YOR001W, strain rrp6, hits give low values 0.0651 | locus YOR061W, strain CKA2, hits give low values 0.0485 | locus YOR069W, strain VPS5, hits give low values 0.0867 | locus YOR070C, strain gyp1, hits give low values 0.0566 | locus YOR080W, strain dia2, hits give low values 0.0634 | locus YOR083W, strain WHI5, hits give low values 0.0581 | locus YOR106W, strain vam3, hits give low values 0.0627 | locus YOR136W, strain idh2, hits give low values 0.0687 | locus YOR144C, strain elg1, hits give low values 0.0552 | locus YOR184W, strain ser1, hits give low values 0.0763 | locus YOR231W, strain MKK1, hits give low values 0.103 | locus YOR265W, strain rbl2, hits give low values 0.055 | locus YOR270C, strain vph1, hits give low values 0.0945 | locus YOR290C, strain snf2, hits give low values 0.0584 | locus YOR316C, strain cot1, hits give low values 0.056 | locus YPL051W, strain arl3, hits give low values 0.0608 | locus YPL055C, strain LGE1, hits give low values 0.0718 | locus YPL078C, strain atp4, hits give low values 0.0619 | locus YPL106C, strain sse1, hits give low values 0.0907 | locus YPL240C, strain hsp82, hits give low values 0.057 | locus YPL256C, strain CLN2, hits give low values 0.105 | locus YPR119W, strain clb2, hits give low values 0.0584 | locus YPR141C, strain kar3, hits give low values 0.0826 | locus YPR163C, strain tif3, hits give low values 0.0658 | locus YPR167C, strain met16, hits give low values 0.059 | strain wtn01, hits give low values 0.0645
